Results: PubChem BioAssay (NCATS)
Several values for one entry are separate records, joined by “and”; a condition that tells them apart may be missing. Equal entries are not always repeated. Results filed as inconclusive are left out. Values without a mark were called inactive. Calls follow the shape of the dose curve; as a rule, active = well fitted inhibition curve with a large enough effect; inconclusive = small, poorly fitted or top-dose-only effect; inactive = flat fitted curve, though single readings scatter.

system: KB-3-1; test: Cytotoxic Profiling of Annotated Libraries Using Quantitative High-Throughput Screening (AID 1296008); conditions: Five cell lines viability, CellTiter-Glo ATP luminescence, 48-72 h; max response: hits give low values; also: nearly all actives have a fitted effect of over 60% in size
Outline: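 Compounds were pin-transferred onto cells and incubated 48 or 72 hr at 37 degree Celsius, 95% humidity. CellTiter-Glo was added, plates sat 10 min at room temperature, then ATP-coupled luminescence was imaged as the viability read-out.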
% is scaled to controls: 0 for no effect and ±100 for the full control effect.

**Q.** With `O=C(CCl)c1ccc(Oc2ccc(C(=O)CCl)cc2)cc1` as the compound, how does the max response read?
**A.** 0.148%

**Q.** How did the max response turn out when `O=Cc1ccco1` was run?
**A.** 3.99%

**Q.** For `C[N+]1([O-])[C@@H]2CC(OC(=O)[C@H](CO)c3ccccc3)C[C@H]1[C@@H]1O[C@@H]12` (stereo partly drawn), which max response is on record?
**A.** -17% and 5.47%
